Source: PubChem (National Center for Advancing Translational Sciences (NCATS))
An excerpt weighted towards active compounds, which were near 7.9% of everything screened.
FMDV inh: antivirals against foot and mouth disease virus; AID 1159524; hit rate 1.2% among 410,000; FMDV antiviral cell-based qHTS; Potency, µM (highest dose often 57.9 µM), usual class: inhibitors; calls by dose curve; tested in HEK293T cells; further: read-out not given here; nearly all actives have a fitted effect of over 45% in size
HCMV inh: human cytomegalovirus inhibition | HFF cells, HCMV-luciferase reporter, 72 h; stronger effect = lower value | activity change, negative = inhibition, % at 57.5 µM | hit rate 4.5% among 410,000 | AID 1259415; in the data active means activity change below about -60%; inconclusive means no clear call, values can overlap the other calls; inactive means above about -39%
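Cell-based, HFFs, 1000 cells/well, 16 h 37C; cpds in DMSO + HCMV-luc, MOI 1 PFU/cell; 72 h 37C; OneGlo luminescence after 5 min RT; norm. to buffer vs Salinomycin 10uM.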
LASV entry inh: inhibitors of Lassa virus binding or cell entry. Lassa virus pseudotype entry inhibition, cell reporter. Potency, µM (highest dose often 37.9 µM), most hits filed as inhibitors. hit rate 1.2% among 300,000. AID 540256; calls by dose curve; tested in HEK293 cells; further: nearly all actives have a fitted effect of over 50% in size
HCV inhibitor: blocks hepatitis C virus. Huh7.5.1 HCVcc-Cre infection, luciferase reporter, 44 h. Potency, µM (highest dose often 41.8 µM), hits mostly inhibitors. hit rate 3.4% among 340,000. AID 651820; active means well fitted inhibition curve with a large enough effect; inconclusive means small, poorly fitted or top-dose-only effect, or another doubt; inactive means no such curve, though single readings can be large or run the other way
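Infectious HCV cell culture screen: compound-treated cells (1,000/well, pre-plated 4 h) are infected with HCVcc-Cre at roughly 0.5 moi and grown 44 h. Infection is quantified by luciferase signal after 15 min substrate incubation at room temperature.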
Marburg entry inh: inhibitors of Marburg virus binding or cell entry. AID 540276. Potency, µM (doses to about 37.8 µM), hits mostly inhibitors. Marburg virus pseudotyped entry inhibition, cell reporter. hit rate 1.8% among 300,000; calls by dose curve; tested in HEK293 cells
Large screens that a line does not name were inactive.

O=C1C=C(NCCc2cc(Br)c(O)c(Br)c2)C(=O)c2ncccc21	FMDV inh 10µM, HCMV inh -100, LASV entry inh 2.8µM, HCV inhibitor inconclusive, Marburg entry inh inconclusive
c1ccc2c(c1)NC1(CCCC1)n1c-2nc2ccccc21	HCV inhibitor 11µM, Marburg entry inh inconclusive (no result: FMDV inh)
COc1ccc(-c2cn3nc4c(nc3n2)CCCC4)cc1	LASV entry inh inconclusive, Marburg entry inh 5.6µM
c1csc(-n2nc3ccccc3n2)c1	HCMV inh -66
CCCCCCN1C[C@@H](n2cc(COC(=O)c3ccccc3)nn2)[C@H](O)C[C@@H]1c1ccccc1	HCMV inh -103.4 (no result: LASV entry inh, HCV inhibitor, Marburg entry inh)
Cc1ccc(S(=O)(=O)Cn2nnnc2C(c2ccccc2)N2CCN(c3ccccc3)CC2)cc1 (configuration not stated)	Marburg entry inh inconclusive
CCc1cc2c(=O)n(Cc3ccco3)c(SCc3c(C)noc3C)nc2s1	LASV entry inh inconclusive, HCV inhibitor 10µM, Marburg entry inh inconclusive
CC(=O)Nc1ccc(NC(=O)CSc2nc3ccccc3c(=O)n2CCCN2CCOCC2)cc1	none
O=C(COC(=O)/C=C/c1cccc(Br)c1)NC1CCCCCC1	none (no result: LASV entry inh, Marburg entry inh)
CC(C)C[C@H]1CN([C@@H](Cc2ccc(O)cc2)CN2CCC[C@@H]2CN2C(=S)NC[C@@H]2Cc2ccccc2)C(=S)N1CC1CCCCCC1	none (no result: LASV entry inh, HCV inhibitor, Marburg entry inh)
COc1cccc(-c2nn(C)c3sc(C(=O)NCc4ccc(C)cc4)cc23)c1	LASV entry inh inconclusive, HCV inhibitor inconclusive
CS(=O)(=O)N1c2ccccc2[C@]2([C@@]34C[C@H]5C(=O)N[C@@H](Cc6ccccc6)C(=O)N5[C@@H]3N(S(C)(=O)=O)c3ccccc34)C[C@H]3C(=O)N[C@@H](Cc4ccccc4)C(=O)N3[C@H]12	none (no result: LASV entry inh, Marburg entry inh)
C[N+]1(C)[C@@H]2CC[C@H]1CC(OC(=O)C(c1ccccc1)c1ccccc1)C2 (some centres not stated)	none (no result: LASV entry inh, Marburg entry inh)
CC(C)(C)OC(=O)N1CCC(c2c(C(=O)NC3CCN(Cc4ccccc4)CC3)cnn2-c2cccc(F)c2)CC1	none (no result: HCV inhibitor, Marburg entry inh)
COc1ccc(CNC(=O)C2CCN(S(=O)(=O)c3ccc4c(c3)N(C(C)=O)CCO4)CC2)cc1	Marburg entry inh inconclusive
Cc1ccccc1NC(=S)N(C)Cc1cccs1	none
O=C1CCCC2=C1[C@H]1O[C@](CCCCN3C(=O)c4ccccc4C3=O)(Cc3ccccc31)O2	none (no result: FMDV inh, HCMV inh, LASV entry inh, HCV inhibitor)
CCCCOC(=O)NS(=O)(=O)c1sc(CC(C)C)cc1-c1ccc(Cn2c(CC)nc3c(C)cc(C)nc32)cc1	LASV entry inh 9.2µM, HCV inhibitor 13µM, Marburg entry inh 10µM (no result: FMDV inh, HCMV inh)
Cc1cccc(C)c1N(CC(=O)Nc1cc(Cl)ccc1Oc1ccccc1)S(C)(=O)=O	LASV entry inh inconclusive, HCV inhibitor inconclusive, Marburg entry inh inconclusive
CCCCCCCCCC(=O)N[C@@H]1c2cc(OC)c(OC)cc2C[C@H]1O	none (no result: LASV entry inh, Marburg entry inh)
COc1ccc(C(=O)C2CCCN(Cc3cccn3-c3nccs3)C2)cc1OC (configuration not stated)	FMDV inh inconclusive, HCV inhibitor inconclusive (no result: LASV entry inh, Marburg entry inh)
OCC1OC(n2cnc3c(Cl)ncnc32)C(O)C1O (configuration not stated)	none (no result: HCMV inh, LASV entry inh, HCV inhibitor, Marburg entry inh)
COc1cccc(-c2ccc(NC(=O)C3CCCN(CCCn4cccn4)C3)cc2)c1 (configuration not stated)	FMDV inh 35µM, LASV entry inh inconclusive, HCV inhibitor inconclusive, Marburg entry inh inconclusive
Cc1cc(C(=O)N/N=C/c2cccc3ccccc23)c(C)o1	Marburg entry inh 7.94µM
COc1cccc(-c2nc(-c3ccccn3)no2)c1	FMDV inh 20µM, HCMV inh -61, LASV entry inh 1.5µM, HCV inhibitor inconclusive, Marburg entry inh 2.3µM
Cc1ccc2c(c1)-c1cc(C)nn1C(c1ccc3c(c1)OCO3)N2 (configuration not stated)	HCV inhibitor 14.1µM
Cc1[nH]n(-c2ccccc2)c(=O)c1N=Nc1ccccc1O	HCMV inh -99, LASV entry inh inconclusive, HCV inhibitor 4.5µM, Marburg entry inh inconclusive
CS(=O)(=O)N1Cc2cc(C(=O)NCC3CC3)nc(-c3cccc(-c4cccnc4)c3)c2[C@H]1CCO	none (no result: LASV entry inh, HCV inhibitor, Marburg entry inh)
COCCn1c(=S)[nH]c2cc(C(=O)N3CCc4ccccc43)ccc2c1=O	FMDV inh 7.9µM, HCMV inh -70, LASV entry inh inconclusive, HCV inhibitor inconclusive, Marburg entry inh inconclusive
COc1ccc(-n2c(C)c(C(C)=O)c3cc(OC(C)=O)ccc32)cc1	HCMV inh -80, HCV inhibitor inconclusive (no result: LASV entry inh, Marburg entry inh)
Cc1ccc(-c2csc(NC(=O)CSc3nc4ccccc4c(=O)n3CCCN(C)C)n2)cc1	LASV entry inh inconclusive, HCV inhibitor 1.4µM, Marburg entry inh inconclusive
CCN(CC)S(=O)(=O)c1ccc2oc(Nc3ccc(OC)cc3OC)nc2c1	HCV inhibitor 10µM
COC(=O)NC(c1ccccc1)C1(C(=O)OC)C(=O)Cc2ccccc21 (configuration not stated)	none (no result: FMDV inh, HCMV inh, LASV entry inh, HCV inhibitor)
O=C(/C=C/c1ccccc1)NC(NC(=S)Nc1ccc(Cl)cc1Cl)C(Cl)(Cl)Cl (configuration not stated)	LASV entry inh inconclusive, HCV inhibitor 10µM, Marburg entry inh inconclusive (no result: HCMV inh)
Cc1nnc(SCC(=O)Nc2cccc(S(=O)(=O)N3CCCCC3)c2)s1	none (no result: LASV entry inh, Marburg entry inh)
Cc1ccccc1NC(=S)N(C)Cc1cn(C)c2ccccc12	HCMV inh -69.5
CCc1ccc2nc(SCC(=O)N3CCCCC3)c(C#N)cc2c1	LASV entry inh inconclusive, HCV inhibitor inconclusive, Marburg entry inh inconclusive
CCc1cc(=O)oc2cc(C)cc(OCC(=O)NC(Cc3c[nH]c4ccc(O)cc34)C(=O)O)c12 (configuration not stated)	none (no result: LASV entry inh, Marburg entry inh)
Cc1oc(-c2cccc(Br)c2)nc1Cn1c(SCc2cccc(F)c2)nc2cccnc21	none (no result: HCV inhibitor, Marburg entry inh)
Cc1n[nH]c(C)c1N1C(=O)c2cccc3cc(Br)cc(c23)C1=O	HCV inhibitor 4.47µM
S=C(c1cn(CCOc2ccccc2)c2ccccc12)N1CCCC1	HCV inhibitor 11.2µM, Marburg entry inh inconclusive
Cc1cccc(NC(=S)NCCC(C)C)c1	LASV entry inh inconclusive, HCV inhibitor inconclusive, Marburg entry inh 1.46µM
C=CCSc1nnc2c(n1)[nH]c1c(C)cccc12	HCV inhibitor 7.9µM, Marburg entry inh inconclusive (no result: FMDV inh)
COc1ccc(-c2nc3cnc(Oc4cccc(Cl)c4)nc3n(C3CC3)c2=O)cc1	none (no result: HCMV inh, LASV entry inh, HCV inhibitor, Marburg entry inh)
COc1cc(/C=C2\SC(=O)N(Cc3ccc(F)cc3)C2=O)cc([N+](=O)[O-])c1O	HCMV inh -76.0, LASV entry inh inconclusive, Marburg entry inh inconclusive
O=C(NC1CCOCC1)C1CCC(=O)N(Cc2cccc(C(F)(F)F)c2)C1 (configuration not stated)	none (no result: LASV entry inh, Marburg entry inh)
COC(=O)[C@@]12C[C@@H](CC(=O)N3CCSCC3)C(=O)N(Cc3cccc4ccccc34)C1=CCC(C)(C)C2	none (no result: LASV entry inh, HCV inhibitor, Marburg entry inh)
Cc1ccc(NC(=S)NC(=O)Cc2ccccc2)c(O)c1	none
CCN1/C(=C/c2ccc3ccccc3[n+]2CCCS(=O)(=O)[O-])C=Cc2cc(C)ccc21	FMDV inh inconclusive
